Compound activity deposited in PubChem by National Center for Advancing Translational Sciences (NCATS).
FLuc inh: inhibitors of firefly (Photinus pyralis) luciferase; purified P. pyralis luciferase, luminescence, biochemical; Potency, µM (doses to about 115 µM), hits mostly inhibitors; actives 2.5% (n = 76,000); AID 1347043; further: nearly all actives have a fitted effect of over 65% in size
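FLuc 10nM, D-luciferin 10uM, ATP 10uM, Mg acetate 10mM, Tris acetate pH 7.5, Tween/BSA; cpd qHTS; enzyme added last; CCD luminescence.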
GPT2 inhibitor: GPT2 alanine aminotransferase inhibition; Q8TD30; Recombinant GPT2, coupled pyruvate oxidase/HRP Amplex Red fluorescence; Potency, µM (highest dose often 57.7 µM), actives largely listed as inhibitors; actives 0.25% (n = 100,000); AID 1671188; further: nearly all actives have a fitted effect of over 60% in size
Target sequence (Q8TD30 whole entry, looked up): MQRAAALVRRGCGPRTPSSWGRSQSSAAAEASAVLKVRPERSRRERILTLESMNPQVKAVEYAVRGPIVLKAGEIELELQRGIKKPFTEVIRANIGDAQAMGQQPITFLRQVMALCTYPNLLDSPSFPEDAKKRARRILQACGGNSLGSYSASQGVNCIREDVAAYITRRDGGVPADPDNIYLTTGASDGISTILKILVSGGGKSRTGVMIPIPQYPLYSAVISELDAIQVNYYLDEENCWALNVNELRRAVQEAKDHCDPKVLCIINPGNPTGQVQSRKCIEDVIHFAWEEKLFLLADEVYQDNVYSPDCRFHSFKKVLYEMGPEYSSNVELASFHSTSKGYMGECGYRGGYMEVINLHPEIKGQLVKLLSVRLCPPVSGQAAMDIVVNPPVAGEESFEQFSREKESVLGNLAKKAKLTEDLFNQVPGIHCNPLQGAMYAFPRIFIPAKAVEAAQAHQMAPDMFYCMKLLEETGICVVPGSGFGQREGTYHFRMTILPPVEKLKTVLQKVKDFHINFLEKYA
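Recombinant GPT2 (10ng/uL) with 250uM a-KG and 2mM L-alanine, 30 min at room temperature, in HEPES pH 7.5 buffer. Pyruvate detected by pyruvate oxidase/HRP/Amplex Red fluorescence after 30 min in the dark; AOA (50uM) as positive control.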
NIH3T3 tox: cytotoxic compounds in NIH 3T3 cells | NIH 3T3 viability, CellTiter-Glo ATP luminescence, 48-72 h | Potency, µM (highest dose often 96.7 µM), hits mostly inhibitors | actives 4.3% (n = 94,000) | AID 1345082; further: nearly all actives have a fitted effect of over 55% in size
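Cells were seeded at 400 per well, treated with pin-transferred compound, and kept 48 or 72 hr at 37 °C before CellTiter-Glo addition and luminescence imaging of cellular ATP.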
NPR1 antag: antagonists of human natriuretic peptide receptor Npr1; Potency, µM (titrated, usually from 46.3 µM), hits mostly inhibitors; AID 1347048; HEK293 hNpr1 GloSensor cGMP, ANP-stimulated luminescence; actives 1.6% (n = 76,000); calls by dose curve; further: nearly all actives have a fitted effect of over 60% in size
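HEK293 cells stably expressing human Npr1 and cGMP GloSensor pGS-40F, loaded 2 h with 2% GloSensor reagent, given compound 30 min at room temperature. Luminescence read before and 20 min after 0.1 nM hNppA.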
HEK cytotox: HEK 293 cell cytotoxicity | HEK 293 viability, ATP luminescence (CellTiter-Glo), 48-72 h | Potency, µM (series often up to 115 µM), hits mostly inhibitors | actives 6.6% (n = 94,000) | AID 1345083; further: nearly all actives have a fitted effect of over 60% in size
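Read-out: CellTiter-Glo ATP luminescence. Cells: HEK 293, 250 cells/well. Exposure: 48 or 72 hr, 37 degree Celsius.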
Of the large screens only hits and unclear results are named; the others gave an inactive call. A selection: hits, their analogues and other compounds. The true share with any hit is near 10%. Unless noted, the call rests on the fitted dose curve; in most records, active means well fitted curve in the direction sought with a large enough effect; inconclusive means small, poorly fitted or top-dose-only effect, or another doubt; inactive means no such curve, though single readings can be large; an effect the other way counts as inactive or inconclusive.

C=C[C@H]1CN2CC[C@H]1C[C@@H]2CNC(=O)c1cc(OC)c(OC)c(OC)c1	NIH3T3 tox 44.7µM, HEK cytotox inconclusive
COc1ccccc1N1CCN(C(=O)[C@H]2CN3CCC2C[C@@H]3Cn2cc(COc3ccccc3)nn2)CC1 (stereo partly drawn)	none
O=C(O)C1CN(Cc2ncc[nH]2)CCN(C(=O)Cc2cccs2)C1 (stereo not drawn)	HEK cytotox inconclusive
Cc1nc(-c2ccccc2Br)cc([C@H]2CN3CC[C@H]2C[C@@H]3CNC(=O)Nc2ccc(Cl)cc2)n1	NIH3T3 tox 35.5µM, HEK cytotox 22.4µM
C#C[C@H]1CN2CC[C@H]1C[C@@H]2CNC(=O)Nc1ccc(C(C)=O)cc1	NIH3T3 tox inconclusive, HEK cytotox inconclusive
Cc1nc(-c2ccco2)cc([C@H]2CN3CC[C@H]2C[C@@H]3CNCC2CCCCC2)n1	NIH3T3 tox 89.1µM, HEK cytotox 112µM
Cc1nc(-c2ccc(F)cc2)cc([C@H]2CN3CC[C@H]2C[C@@H]3CNC(=O)NCc2ccccc2)n1	NIH3T3 tox inconclusive, HEK cytotox inconclusive
C=C[C@H]1CN2CC[C@H]1C[C@@H]2CNC(=O)Nc1ccc(OC(F)(F)F)cc1	NIH3T3 tox inconclusive
CCOC(=O)[C@H]1CN(C(=O)CCc2ccccc2)[C@]2(C)C(=O)N(CC3CC3)c3ccccc3[C@H]12	NIH3T3 tox inconclusive, HEK cytotox inconclusive (no result: FLuc inh, NPR1 antag)
Cc1nc(-c2ccccc2)cc([C@H]2CN3CC[C@H]2C[C@@H]3CNC(=O)N2CCOCC2)n1	NIH3T3 tox 89.1µM, HEK cytotox inconclusive
Cc1nc(-c2ccc(C(F)(F)F)cc2)cc([C@H]2CN3CC[C@H]2C[C@@H]3CNC(=O)C(C)(C)C)n1	NIH3T3 tox 20µM, HEK cytotox 39.8µM
CCC(C(=O)N1CCC(C#N)(c2ccccc2)CC1)n1cccn1 (stereo not drawn)	none
Cc1nc(-c2ccc(C(F)(F)F)cc2)cc([C@H]2CN3CC[C@H]2C[C@@H]3CNC(=O)N2CCOCC2)n1	NIH3T3 tox inconclusive, HEK cytotox inconclusive
COc1cc2c(cc1Oc1ccccc1)NC(=O)C21CCN(c2ncccn2)CC1	NIH3T3 tox 79.4µM, HEK cytotox inconclusive
O=C1N(c2ccccn2)C[C@H]2CN(Cc3ccc(F)cc3)CCN12	FLuc inh 25.1µM
COCCN1C[C@H]2CN(Cc3cccnc3)CCN2C1=O	none
COc1cc2c(cc1Oc1ccccc1)NC(=O)C21CCN(C(=O)C2CCN(C)CC2)CC1	GPT2 inhibitor inconclusive, NIH3T3 tox inconclusive
CC(C)CCN1CCN2C(=O)NC[C@H]2C1	none
COc1cc2c(cc1OCC1CC1)NC(=O)C21CCN(c2nc(C)cc(C)n2)CC1	NIH3T3 tox inconclusive, HEK cytotox inconclusive
CCOC(=O)[C@H]1CN(C(=O)NC2CCCC2)[C@]2(C)C(=O)N(CC3CC3)c3ccccc3[C@H]12	NIH3T3 tox inconclusive, HEK cytotox 31.6µM (no result: FLuc inh, NPR1 antag)
CCc1cnc(N2CCC3(CC2)C(=O)Nc2cc(OCC4CC4)c(OC)cc23)nc1	NIH3T3 tox 100µM, HEK cytotox 112µM
N#Cc1ccc([C@H]2CCCC[C@H]2O)cc1C(F)(F)F	none (no result: FLuc inh, NIH3T3 tox, NPR1 antag, HEK cytotox)
O=C1NC2(CCCN(Cc3cccnc3)C2)COc2ccccc21 (stereo not drawn)	NIH3T3 tox 35.5µM, HEK cytotox 89.1µM
C[C@]12CCC(=O)C=C1CC[C@@H]1[C@@H]2[C@@H](O)C[C@]2(C)C(=O)CC[C@@H]12	none (no result: FLuc inh, NIH3T3 tox, NPR1 antag, HEK cytotox)
COc1cc2c(cc1OCC1CC1)NC(=O)C21CCN(c2cnccn2)CC1	HEK cytotox inconclusive
N#Cc1cncc(N2CC3CCC(C2)N3CC(F)(F)F)c1	none (no result: FLuc inh, NPR1 antag)
C#C[C@H]1CN2CC[C@H]1C[C@@H]2CNC(=O)Nc1ccc(Oc2ccccc2)cc1	NIH3T3 tox 39.8µM, HEK cytotox 39.8µM
Cc1nc(-c2ccc(F)cc2)cc([C@H]2CN3CC[C@H]2C[C@@H]3CNC(=O)Nc2cccc(C#N)c2)n1	NIH3T3 tox 22.4µM, HEK cytotox inconclusive
Cc1nc(-c2ccccc2Br)cc([C@H]2CN3CC[C@H]2C[C@@H]3CNC(=O)Nc2cccc(C#N)c2)n1	NIH3T3 tox 28.2µM, HEK cytotox 22.4µM
CCOC(=O)[C@H]1CN(C(=O)OCc2ccccc2)[C@]2(C)C(=O)N(CC3CC3)c3ccccc3[C@H]12	NIH3T3 tox inconclusive, HEK cytotox 35.5µM (no result: FLuc inh, NPR1 antag)
CN(C)C(=O)C1CN(Cc2cccnc2)CC12CCOCC2 (stereo not drawn)	none
COc1cc2c(cc1OCC1CC1)NC(=O)C21CCN(c2ncc(C(C)C)cn2)CC1	GPT2 inhibitor inconclusive, NIH3T3 tox 79.4µM, HEK cytotox 100µM
Cc1nc(-c2ccc(F)cc2)cc([C@H]2CN3CC[C@H]2C[C@@H]3CNC(=O)c2ccco2)n1	NIH3T3 tox 100µM, HEK cytotox inconclusive
CN(C[C@H]1CN2CC[C@H]1C[C@@H]2CNC(=S)NCc1ccco1)c1ccccc1	NIH3T3 tox 28.2µM, HEK cytotox 39.8µM
Cn1cc(CN2CCOC[C@H](O)C2)c2ccccc21	NIH3T3 tox 89.1µM, HEK cytotox 63.1µM
C=C[C@H]1CN2CC[C@H]1C[C@@H]2CNC(=O)Nc1ccc(Oc2ccccc2)cc1	NIH3T3 tox inconclusive, HEK cytotox 100µM
C=C[C@H]1CN2CC[C@H]1C[C@@H]2CNC(=O)Nc1ccc(Br)cc1	NIH3T3 tox inconclusive, HEK cytotox 56.2µM
COc1ccccc1-c1cc([C@H]2CN3CC[C@H]2C[C@@H]3COC(=O)Nc2ccc(C(C)C)cc2)n(C)n1	NIH3T3 tox 22.4µM, HEK cytotox 28.2µM
COc1cc2c(cc1Oc1ccccc1)NC(=O)C21CCN(c2ncc(C(C)C)cn2)CC1	NIH3T3 tox inconclusive, HEK cytotox inconclusive
C=C[C@H]1CN2CC[C@H]1C[C@@H]2CNC(=O)Nc1cc(OC)cc(OC)c1	NIH3T3 tox inconclusive
CCCCCC(=O)N1C[C@H](C(=O)OCC)[C@H]2c3ccccc3N(CC3CC3)C(=O)[C@]21C	NIH3T3 tox inconclusive, HEK cytotox 31.6µM (no result: FLuc inh, NPR1 antag)
COc1cc2c(cc1Oc1ccccc1)NC(=O)C21CCN(Cc2ccccc2)CC1	GPT2 inhibitor inconclusive, NIH3T3 tox 28.2µM, NPR1 antag inconclusive, HEK cytotox 28.2µM
Cc1ccc2c(n1)N(C)[C@H](CO)CCN(CC(C)C)C2	NIH3T3 tox inconclusive, HEK cytotox inconclusive
C#CCN(C)C[C@H]1CN2CC[C@H]1C[C@@H]2CNC(=O)Nc1ccc(OC)cc1	none
COc1ccccc1-c1cc([C@H]2CN3CC[C@H]2C[C@@H]3COC(=O)Nc2ccc(C(C)(C)C)cc2)n(C)n1	NIH3T3 tox 22.4µM, HEK cytotox 25.1µM
COc1cncc(CN2CCC3(CC2)C(=O)Nc2cc(Oc4ccccc4)c(OC)cc23)c1	NIH3T3 tox inconclusive, HEK cytotox 35.5µM
C#C[C@H]1CN2CC[C@H]1C[C@@H]2CNC(=O)c1ccc(C#N)cc1	none
